# PubChem BioAssay AID624351 (Southern Research Specialized Biocontainment Screening …, 2012)
# The campaign covered roughly 2,400 compounds. About 1,400 (58%) were called active. So high a share suggests a set chosen from earlier hits. The list shows a part of the results. A number with no mark means an inactive call.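 How the source made its calls: active means inhibition of 30% or more at any tested dose; inconclusive means primary hits over the limit that were never retested; inactive means the rest.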
# Test: coupled detection enzyme interference, dose response, artefact control for MgcRacGAP inhibitor project, biochemical, coupled enzyme counter-screen (AID 624351);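 further: signal is the ADP detection kit reading of free GDP without any GAP enzyme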;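 on inhibition: 0% = median positive control wells and 100% = median negative control wells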
# Conditions: ADP Hunter coupled enzyme counter-screen, fluorescence, no MgcRacGAP; series mostly up to 80 µM; inhibition: at the top concentration
SMILES,IC50,inhibition
CCOC(=O)c1[nH]c2ccc(C)cc2c1N,27.2 µM (active),
CN(C)c1ccc(NC2=C([N+](=O)[O-])CS(=O)(=O)C2)cc1,51.3 µM (active),
CCCS(=O)(=O)N1CCN(C2Cc3ccccc3C2)CC1,,22%
CC1(C)OC(=O)C(=Cc2ccc(-c3ccc(S(N)(=O)=O)cc3)o2)C(=O)O1,,-0.06%
NCC[C@H](O)C(=O)N[C@@H]1C[C@H](N)[C@@H](O[C@H]2O[C@H](CN)[C@@H](O)[C@H](O)[C@H]2O)[C@H](O)[C@H]1O[C@H]1O[C@H](CO)[C@@H](O)[C@H](N)[C@H]1O,,0.86%
CN(CCOc1ccc(Cl)c(Cl)c1)Cc1ccccc1,,7.09%
COc1ccc(OC)c(CN2CCN(Cc3ccc(OC)c(OC)c3OC)CC2)c1,,28.4%
C#CCOCCOCCOCCNc1nc(N2CCN(C(=O)[C@H](CCCCN)n3cc([C@@H](N)C(C)CC)nn3)CC2)nc(N2CCN(C(=O)[C@H](CCCCN)n3cc([C@@H](N)CC(C)C)nn3)CC2)n1 (stereo not given in full),,3.89%
Cn1cccc1/C=N/N1CCN(c2ccccn2)CC1,31.9 µM (active),
CCOC(=O)c1c(-c2ccccc2)csc1NC(=O)C(C)NCCCN1CCOCC1 (stereo not given),,22.2%
COc1cc(/C=N\Nc2cc(=O)n(C)c(=O)n2C)ccc1O,36 µM (active),
CCOC(=O)c1c(C)[nH]c(C(=O)CN2CCN(CC)CC2)c1C,,23.7%
CCn1c(=O)n(CC)c2cc(N3CCCC3)c(NC(=O)c3cccc(Cl)c3)cc21,,-3.54%
CC(C)C1N=C2c3ccccc3N=C(SCC(=O)c3ccc(O)c(O)c3)N2C1=O (stereo not given),34.7 µM (active),
COc1cc(N)c2ncccc2c1SC,51.2 µM (active),
O=S(=O)(c1ccccc1)N1N=C(c2ccc(O)cc2)CC1c1ccco1 (stereo not given),,21.9%
COc1cc(/C=N/N2C(=O)c3ccccc3C2=O)ccc1O,41.6 µM (active),
COc1ccccc1N1CCN(/N=C/c2ccc(O)cc2O)CC1,70.9 µM (active),
O=C(CN1CCN(c2ccccn2)CC1)Nc1ccc(F)cc1,,25.8%
Oc1ccc(/C=N/Nc2ccnc3cc(Cl)ccc23)cc1O,40.3 µM (active),
Cc1ccc(OCCN2CCN(C)CC2)c([N+](=O)[O-])c1,,19.3%
Cc1ccc2nc(/N=C(\N)NC(=O)N3c4ccccc4Sc4ccccc43)nc(C)c2c1,,17.9%
Nc1cc(SCc2ccc([N+](=O)[O-])cc2)ncn1,,-2%
COc1cc(C2C(=O)c3ccccc3C2=O)ccc1O,20.4 µM (active),
COc1cc(/C=C/C(=O)OCC(=O)N2CCC(Cc3ccccc3)CC2)ccc1O,49.4 µM (active),
CN(C)S(=O)(=O)c1cc(NC(=O)CNCCN2CCOCC2)ccc1Cl,,12.1%
C#CCOc1ccccc1CNC1CCN(Cc2ccccc2)CC1,,24.9%

SMILES,IC50,inhibition
Clc1nssc1=Nc1ccc(Br)cc1,,15.1%
Clc1cccc(N/N=C/c2ccc(N3CCOCC3)s2)c1,59.7 µM (active),
O=C1CCC(C2CCc3cc(O)ccc3C2)C1 (stereo not given),77.7 µM (active),
CC1=NN(c2ccc(Cl)c(C(=O)O)c2)C(=O)/C1=C/c1ccc(-c2ccccc2[N+](=O)[O-])o1,,8.7%
O=c1cc(-c2ccc(O)c(O)c2)oc2cc(O)c([C@@H]3O[C@H](CO)[C@@H](O)[C@H](O)[C@H]3O)c(O)c12,59 µM (active),
COc1cc(/C=N/NC(=O)CC(=O)NC2CCCCC2)ccc1O,55.1 µM (active),
CN1C(=O)NC(c2ccc(O)cc2)C2=C1CN(c1ccc(O)cc1)C2=O (stereo not given),44.7 µM (active),
COC(=O)C1CCN(C(=O)COC(=O)/C=C/c2ccc(O)c(OC)c2)CC1,44 µM (active),
O=C(CSc1nnc(C2CC2)n1C1CC1)N1CCN(c2ccc(O)cc2)CC1,45.6 µM (active),
NC(=S)N/N=C/c1cccc(O)c1O,32.6 µM (active),
O=C(Cn1sc2ccccc2c1=O)Nc1ccc(F)cc1,,6.79%
CC[N+](CC)(CC)CCCCOc1ccc2c(c1)C(=O)c1cc(OCCCC[N+](CC)(CC)CC)ccc1-2,,8.56%
COc1cc(OC)cc(C(=O)N2CCN(Cc3ccc4c(c3)OCO4)CC2)c1,,16.2%
Cc1ccc(O)c(N=Cc2sc3ccccc3c2Cl)c1,39.7 µM (active),
O=C(Cc1cccs1)N/N=C\c1ccc(O)cc1,42.6 µM (active),
O=S(=O)(c1ccc(Cl)c(NC(=S)N/N=C/c2ccc(O)cc2)c1)N1CCOCC1,48.7 µM (active),
Oc1ccc(/C=N/Nc2nc(N3CCCC3)nc(N3CCCC3)n2)cc1O,48.3 µM (active),
COc1ccc(CN2CCN(Cc3ccc4ccccc4c3)CC2)cc1OC,,15%
CCN(CC)CCCC(C)NC(=O)c1c(NC(=O)c2ccccc2)sc2c1CCCC2 (stereo not given),,14.1%
COc1ccc(CN2CCC(N3CC(C)OC(C)C3)CC2)c(OC)c1OC (stereo not given),,27.5%
COc1cc(/C=N/NC(=O)CNC(=O)c2ccco2)ccc1O,36.8 µM (active),
c1ccc(OCCCN2CCCC2)cc1,,19.4%
CCN(CC)c1ccc(NC(=O)COC(=O)Cc2ccsc2)cc1,42.9 µM (active),
COc1cc(-c2nc3cnccn3c2Nc2c(C)cccc2C)ccc1O,52.8 µM (active),
COc1cc(/C=N/NC(=O)CN(Cc2ccccc2)S(=O)(=O)c2ccc3c(c2)OCCO3)ccc1O,73 µM (active),
O=C(CCC(=O)Nc1ccc(F)cc1)N/N=C/c1ccc(O)cc1,71.3 µM (active),
Cc1sc2nc(CN3CCOCC3)nc(N3CCOCC3)c2c1C,,18.4%

SMILES,IC50,inhibition
CCOC(=O)C1CCN(C2=NC(=O)/C(=C/c3ccc(O)cc3)S2)CC1,22.2 µM (active),
Cc1cc(C)cc(NC(=O)C(NCCN2CCOCC2)c2ccccc2)c1 (stereo not given),,29.4%
CN1CCN(CCCN2c3ccccc3Sc3ccc(Cl)cc32)CC1,83.1 µM (active),
O=C(CC(=O)Nc1ccc(Cl)c(Cl)c1)N/N=C/c1ccc(O)cc1,66.8 µM (active),
N#CC1=C(S)N(c2ccc(F)cc2)C2(CCCCC2)NC1=O,,0.96%
COCCCNc1nc(=S)[nH]c2cc(OC)c(OC)cc12,74.1 µM (active),
Oc1ccc(/C=N/Nc2ccc(C(F)(F)F)cn2)c(O)c1,34.8 µM (active),
CCc1nn(C(C)C(=O)N2CCN(c3ccc(OC)cc3)CC2)c(=O)c2cc3occc3n12 (stereo not given),,29.3%
O=C(NC(=S)Nc1ccc(O)cc1)C1CCCC1,31.8 µM (active),
CC(=O)N1CCC(=NNC(=O)c2cc3ccccc3cc2O)CC1,,24.4%
O=c1oc2cc(O)ccc2c2oc3cc(O)ccc3c12,54.1 µM (active),
O=[S@]1Oc2ccccc2-c2ccccc21,,-2.21%
Cc1c(N=C2NC(=O)/C(=C/c3ccc(O)cc3)S2)c(=O)n(-c2ccccc2)n1C,72 µM (active),
Cc1ccc(C(=O)Oc2csc(=S)n2C(=O)c2ccc(C)cc2)cc1,,10.9%
O=C(Oc1ccc2c(c1)OCO2)c1ccc(Br)c(S(=O)(=O)N2CCOCC2)c1,,5.16%
CCc1ccc(/C(C)=N/NC(=O)CNC(=O)/C=C/c2ccco2)cc1,,-0.57%
O=[N+]([O-])c1ccc(N2CCN(c3ccc(O)cc3)CC2)c(Cl)c1,40.4 µM (active),
O=c1/c(=C/c2ccc(O)cc2)sc2n1CCCN=2,21.7 µM (active),
Cc1cc(-c2n[nH]c(=S)n2/N=C/c2ccc(Br)s2)n[nH]1,80.5 µM (active),
CCN(CC(=O)Nc1cc(Cl)ccc1OC)CC(=O)NC1CCS(=O)(=O)C1 (stereo not given),,19.5%
COc1cccc(CNc2ccc(N3CCCCC3)cc2)c1OC,4.01 µM (active),
CC(NCCCOc1cccc2ccccc12)c1ccccc1 (stereo not given),,16.6%
COC(=O)c1ccc2c(c1)C(C)(C)C(/C=C/c1ccc(OC)c(OC)c1OC)=[N+]2C,,-4.4%
Nc1ccc(O)c([N+](=O)[O-])c1,43.9 µM (active),
CC(C)Oc1ccc(OCCn2c(=S)[nH]c3c(N)ncnc32)cc1,76.4 µM (active),
O=c1c2ccc(F)cc2sn1-c1ccccc1,,22.8%
Cc1ccc(C)c(S(=O)(=O)N2CCN(CC(=O)N3CCc4ccccc4C3)CC2)c1,,24.3%

SMILES,IC50,inhibition
CCN(CC)S(=O)(=O)c1cccc(NC(=O)CNC2CCCCCC2)c1,,23%
Cc1ccc(CN2CCN(CC3CC4C=CC3C4)CC2)cc1 (stereo not given),,13.1%
CCOc1ccc(OCCOCCN2CCCC2)cc1,,18.7%
COc1ccc(CNc2ccc(N3CCN(C(C)=O)CC3)cc2)cc1OC,15.1 µM (active),
N#C/C(=C\c1ccc(N2CCOCC2)o1)c1nc2ccccc2[nH]1,13.5 µM (active),
COc1ccc(NC2CCCN(C(=O)COc3ccc(C(C)=O)cc3)C2)cc1 (stereo not given),74.9 µM (active),
Cc1sc2c3ccsc3ccc2[n+]1C,,0.2%
CN1/C(=N\O)c2cccc3cccc1c23,54 µM (active),
Cc1cc(O)ccc1N=Cc1c(C(F)(F)F)[nH][nH]c1=O,32.8 µM (active),
CCOc1cc(/C=N/NC(=O)C(C)Sc2ccccn2)ccc1O (stereo not given),44.5 µM (active),
Cc1c(NC(=S)N/N=C/c2ccc(O)cc2)c(=O)n(-c2ccccc2)n1C,68.4 µM (active),
O=C1CCCC2=C1Sc1ccc(Cl)cc1N2,65.6 µM (active),
CCN1CCN(CC(=O)Nc2cc(C(F)(F)F)ccc2OCCOC)CC1,,28.5%
CCOc1cc(/C=C2\CN(C)C/C(=C\c3ccc(O)c(OCC)c3)C2=O)ccc1O,43.5 µM (active),
Oc1ccc(Cc2ccc(Cl)cc2)c(O)c1,78 µM (active),
CC(Oc1ccc(Cl)cc1Cl)C(=O)Nc1ccc(O)cc1 (stereo not given),46.9 µM (active),
CCc1cc(/C(Cc2cscn2)=N\O)c(O)cc1O,52.1 µM (active),
COC(=O)c1ccc2c(c1)C(C)(C)C(/C=C/c1ccccc1O)=[N+]2C,,23.1%
CCOC(=O)c1[nH]c2cc(OC)c(OC)cc2c1N,31.3 µM (active),
O=C(N/N=C/c1ccc(O)c(O)c1)c1ccc(-n2cnnn2)cc1,18.7 µM (active),
CCN1CCN(CC(=O)N/N=C/c2cc(Br)cs2)CC1,,22.6%
O=C1/C(=C\c2ccc(Cl)c(Cl)c2)CN(C(=O)CCN2CCOCC2)C/C1=C/c1ccc(Cl)c(Cl)c1,,1.77%
COc1ccc(/C=N/Nc2ncnc3sc4c(c23)CCCC4)cc1O,69.1 µM (active),
Cc1ccc(-c2cnc(NCc3cc4c(cc3[N+](=O)[O-])OCO4)n2C)cc1C,,26.1%
